Kir21 inh = inhibitors of mouse Kir2.1 inward-rectifier potassium channel; P35561; HEK293-Kir2.1, FluxOR thallium flux fluorescence; active compounds read low; B-score at 10 µM; actives 0.85% (n = 310,000); AID 1672;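 active = fluorescence ratio B-score at or below minus 3 SD of library scores, with starting-brightness B-score within 2 SD, cut at about -4.2 in these data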;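 also: channel flux triggered by added potassium and thallium sulfate stimulus; B-score of peak minus minimum fluorescence over baseline after thallium stimulus; more negative B-score means stronger Kir2.1 block with less thallium influx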
TMEM16A inh = inhibitors of mouse TMEM16A calcium-activated chloride channel; HEK293 TMEM16A/YFP iodide influx fluorescence, ionomycin; actives 1.2% (n = 310,000); Q8BHY3; normalized B-score (activity score, 25-100; higher = stronger inhibition) at 10 µM;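 active = ratio plate-corrected score three or more library SD toward inhibition, starting fluorescence score within five deviations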;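 also: score derived from kinetic fluorescence span divided by baseline fluorescence per well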
GPR7 antagonist = human neuropeptides B/W receptor 1 antagonism | P48145 | GPR7-expressing cells, fluorescence antagonist assay | inhibition, % at 4.4 µM | actives 1.1% (n = 290,000) | AID 1861; in the data active = inhibition above about 16%, passing the limit was not always enough;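 also: cells stimulated with the agonist NPW; 0% = agonist with vehicle and 100% = vehicle without agonist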
TMEM16A act = mouse TMEM16A channel activation, primary screen; B-score at 10 µM; HEK293 TMEM16A/YFP-H148Q/I152L, iodide quench fluorescence; active compounds read low; actives 0.3% (n = 340,000);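 active = fluorescence-ratio B-score plate-corrected deviation score at least 3 library SD below zero, with starting fluorescence score within 5 deviations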;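 also: channel opened by trigger with iodide after compound preincubation; score built on the fluorescence ratio of max minus min over baseline; more negative score means more quench and so TMEM16A activation or potentiation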
CHT allo act = allosteric activators of human choline transporter CHT. Q9GZV3. CHT-expressing cells, membrane potential dye, choline EC20; active compounds read high; LV-AA mutant CHT in HEK293 cells. B-score at 10 µM. actives 0.49% (n = 310,000);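 active = initial fluorescence not abnormally high and integrated response B-score, plate-corrected, over 3 SD above library mean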
Target sequence (Q9GZV3 whole entry, looked up): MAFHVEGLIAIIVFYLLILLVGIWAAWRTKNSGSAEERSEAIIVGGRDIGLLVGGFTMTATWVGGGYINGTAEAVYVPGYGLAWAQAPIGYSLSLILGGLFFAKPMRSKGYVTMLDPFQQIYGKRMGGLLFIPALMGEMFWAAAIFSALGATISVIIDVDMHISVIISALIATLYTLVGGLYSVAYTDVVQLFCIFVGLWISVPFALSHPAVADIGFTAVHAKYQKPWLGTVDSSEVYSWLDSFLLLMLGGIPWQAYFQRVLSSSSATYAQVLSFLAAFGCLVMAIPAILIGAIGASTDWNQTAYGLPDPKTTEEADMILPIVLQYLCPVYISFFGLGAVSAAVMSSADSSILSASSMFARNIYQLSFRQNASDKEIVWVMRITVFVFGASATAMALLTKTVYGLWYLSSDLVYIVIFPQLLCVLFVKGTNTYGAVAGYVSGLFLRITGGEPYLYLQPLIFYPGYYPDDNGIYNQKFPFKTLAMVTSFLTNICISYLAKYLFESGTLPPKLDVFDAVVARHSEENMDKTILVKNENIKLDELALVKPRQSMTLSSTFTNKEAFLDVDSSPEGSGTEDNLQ
CHT inh = human CHT choline transport inhibition; actives 0.86% (n = 310,000); AID 488975; CHT-expressing cells, membrane potential dye, choline response; active compounds read low; B-score at 10 µM; Q9GZV3;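 active = B-score over 3 SD under the library average, and starting fluorescence ratio not unusually high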;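 also: choline stimulus applied at its EC90 after an EC20 pre-addition; B-score computed on integrated fluorescence ratio after choline addition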
CHT block conf = confirmation of human choline transporter CHT inhibitors | CHT activity remaining % of control (active compounds read low), % at 10 µM | shares compounds with CHT inh | CHT-expressing cells, choline membrane potential dye; LV-to-AA substituted CHT, HEK293 cells | actives 70% (n = 2,400);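 active = choline transporter activity left, mean of duplicates at 10 µM, below buffer-only control mean minus 3 SD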;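 also: depolarization triggered by choline at its EC90 following an EC20 pre-addition; 0% = hemicholinium-3 full block and 100% = buffer-only control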
HEK293 CHT ctr = CHT inhibitor counter-screen hit in parental HEK293 cells; membrane potential dye, choline response; active = decrease or increase beyond buffer ±3SD; AID 493222; membrane potential ratio readout (active if shifted either direction beyond buffer ±3SD; no single direction) at 10 µM; shares compounds with CHT inh; actives 4% (n = 2,400);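 also: parental cells lack the transporter so any hit is non-specific; ratio is peak minus trough fluorescence over baseline after EC90 choline challenge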
An asterisk follows results filed as active; i = inactive; nt = no result shown. The list is not random: actives were taken first. Their share in the collection is about 3.7%.

SMILES	Kir21 inh	TMEM16A inh	GPR7 antagonist	TMEM16A act	CHT allo act	CHT inh	CHT block conf	HEK293 CHT ctr
COc1cccc(C2=NOC(C(=O)Nc3cccnc3Cl)C2)c1OC (stereo not given)	0.07	i	0	i	i	-11*	i	i
O=C(OCc1nc2ccsc2c(=O)[nH]1)c1cc(Br)c(Br)s1	0.02	i	nt	i	i	-7.7*	64%*	i
Cc1cccc(C)c1NC(=O)CSc1cc(C(=O)c2nccn2C)c2ccccc2n1	-0.15	i	-4	i	i	-9.5*	i	i
O=C(CNC(=O)c1ccc2ccccc2c1)NCc1ccccc1F	-0.62	i	-10	i	i	i	nt	nt
c1c[nH]c(CN2CCN(Cc3ncc[nH]3)CC2)n1	nt	nt	nt	i	nt	nt	nt	nt
O=C1CCN(CCc2ccccc2)CCN1CCSc1ccccc1	-0.68	i	11	i	i	-5*	50%*	i
CCn1c(SCc2nc(-c3ccccc3)no2)nnc1-c1cccs1	-1.9	i	18	i	i	-5.5*	47%*	i
COC(=O)COc1ccc(C)cc1-n1nc2ccccc2n1	0.16	i	-2	i	i	i	nt	nt
CCCC(=O)Nc1cccc(NC(=O)c2ccc([N+](=O)[O-])cc2Cl)c1	1.2	i	-10	i	i	-6.6*	61%*	i
COc1ccccc1CC(Cc1nc2ccccc2[nH]1)c1nc2ccccc2[nH]1 (stereo not given)	0.81	i	15	i	i	-8.6*	36%*	i
CCCCSc1ncnc2c1ncn2C1CCCCO1 (stereo not given)	nt	nt	nt	i	nt	nt	nt	nt
CC(C)c1ccc(OCc2ccc(C(=O)NN3CCN(C)CC3)o2)cc1	1.6	i	-11	i	i	i	nt	nt
COc1cccc(/C=C/C(=O)OCC(=O)Nc2ccc(Cl)c(S(=O)(=O)N(C)C)c2)c1OC	-0.95	i	-6	i	i	i	nt	nt
O=C(O)c1cccc(CN2C(=O)SC(Nc3ccccc3)C2=O)c1 (stereo not given)	0.67	i	3	i	i	i	nt	nt
O=C(Nc1ccc(S(=O)(=O)Nc2cnc3ccccc3n2)cc1)c1ccc(Cl)cc1Cl	1.3	i	nt	i	i	-13*	-9.5%*	i
O=C(O)CSc1cc(C(=O)c2cc(F)ccc2O)cn2c(=O)c3c(-c4ccccc4)csc3nc12	0.88	i	-15	i	i	-7*	26%*	i
COc1ccc2cc(C(N)=O)/c(=N\NC(=O)c3ccccc3)oc2c1	1.6	i	30	i	i	i	nt	nt
CN1C(=O)C(CC(=O)NCCc2ccccc2)N(NC(=O)c2ccc(Cl)cc2)C1=S (stereo not given)	0.78	i	-17	i	i	-12*	i	i
Cc1n[nH]c(C)c1S(=O)(=O)N1CCCC(C(=O)N2CCN(c3ccc(Cl)cc3)CC2)C1 (stereo not given)	nt	i	-5	i	i	-5.2*	i	i
O=C(c1ccc(COc2ccccc2Cl)o1)N1CCN(Cc2ccc3c(c2)OCO3)CC1	-0.63	i	13	i	i	i	nt	nt
Cn1c(=O)c2c(nc3n2CC(O)CN3c2ccc(O)cc2)n(C)c1=O (stereo not given)	2	i	9	i	i	i	nt	nt
CC1CC(C)CN(C(=O)/C(=C\c2ccccc2)c2ccccc2)C1 (stereo not given)	1.1	i	-9	i	i	i	nt	nt
Cc1cc(C)c2nc(N3CCCN(C(=O)c4cnccn4)CC3)c(C#N)cc2c1	-5*	i	-16	i	i	-5.2*	38%*	i
CC(C)c1ccc(N2C(=O)CC(NNC(=O)c3cccnc3)C2=O)cc1 (stereo not given)	-1	i	-13	i	i	i	nt	nt
CC(=O)c1csc(COc2ccc(Cl)cc2)n1	1.1	i	-13	i	i	i	nt	nt
SMILES	Kir21 inh	TMEM16A inh	GPR7 antagonist	TMEM16A act	CHT allo act	CHT inh	CHT block conf	HEK293 CHT ctr
CCC(C(=O)NCCCN1CC(C)CC(C)C1)n1nc(C)c2sc3ccccc3c2c1=O (stereo not given)	-3.5	i	-20	i	i	-8.8*	16%*	i
CC(C)=C(NC(=O)c1ccccc1Br)C(=O)NCCc1nc2ccccc2[nH]1	-4	i	-16	i	i	i	nt	nt
CNc1cc(Cl)nc(SC)n1	0.07	i	-14	i	i	-12*	-0.4%*	i
CN1/C(=C/C(=O)c2nc(S(C)(=O)=O)ncc2Cl)C(C)(C)c2ccccc21	-2	i	4	i	i	-11*	54%*	i
CC(=O)c1cccn1S(=O)(=O)c1ccccc1	-1.3	i	-1	i	i	i	nt	nt
COc1ccc(NC(=O)NC2(C(=O)N3CCN(C)CC3)CCCCC2)cc1	-0.03	i	-6	i	i	i	nt	nt
Cc1ccc(C(=O)C[n+]2cccc3ccccc32)cc1	-0.87	i	-6	i	i	-6.5*	29%*	i
O=C(Cc1ccc(S(=O)(=O)N2CCOCC2)s1)Nc1ccc(N2CCOCC2)cc1	0.05	i	4	i	i	-5.1*	i	i
COc1cc(N)c2ncccc2c1Br	nt	nt	nt	i	nt	nt	nt	nt
CC(Nc1cc(N2CCNCC2)ccc1[N+](=O)[O-])c1ccccc1 (stereo not given)	-7.5*	i	-1	i	i	-6.4*	35%*	2.7*
Oc1ccc(-c2nc(-c3ccc(O)c(O)c3)cs2)cc1	0.55	i	10	i	i	-5*	68%*	i
Cc1ccc(C(=O)N2CCN(c3ccccc3)CC2)cc1S(=O)(=O)N1CCCC1	-0.67	i	-2	i	i	-9.5*	55%*	i
CC(=O)Nc1ccc(C=NNc2ccc([N+](=O)[O-])cc2S(=O)(=O)Nc2ccccc2C(=O)O)cc1	nt	nt	nt	i	nt	nt	nt	nt
O=C(C[n+]1cccc2ccccc21)c1ccc(Br)cc1	-0.49	i	-10	i	i	-9.3*	26%*	i
Cc1cccc(C(=O)Nc2ccc(S(=O)(=O)Nc3nc(C)cc(C)n3)cc2)c1	2	i	-10	i	i	i	nt	nt

High-throughput results (PubChem BioAssay)
